The list is not random: actives were taken first. Their share in the collection is about 3.4%.
PP5 primary: blocks human protein phosphatase 5 activity | 320,000 compounds, 0.18% hits | P53041 | inhibition, % at 6.7 µM | AID 1987 | purified PP5c, OMFP substrate fluorescence;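 active = inhibition above the campaign's mean inhibition across all tested compounds plus 3 SD, cut at about 9.5% in these data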
PP1 inh: PP1-alpha (human) inhibition in PP5 counter-screen; P62136; purified PP1alpha, OMFP fluorescence; inhibition, % at 6.7 µM; 320,000 compounds, 0.9% hits; AID 2235;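 active = inhibition above the mean inhibition of all tested compounds plus 3 SD, computed separately for each screening campaign, cut at about 15% in these data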
Target sequence (P62136 whole entry, looked up): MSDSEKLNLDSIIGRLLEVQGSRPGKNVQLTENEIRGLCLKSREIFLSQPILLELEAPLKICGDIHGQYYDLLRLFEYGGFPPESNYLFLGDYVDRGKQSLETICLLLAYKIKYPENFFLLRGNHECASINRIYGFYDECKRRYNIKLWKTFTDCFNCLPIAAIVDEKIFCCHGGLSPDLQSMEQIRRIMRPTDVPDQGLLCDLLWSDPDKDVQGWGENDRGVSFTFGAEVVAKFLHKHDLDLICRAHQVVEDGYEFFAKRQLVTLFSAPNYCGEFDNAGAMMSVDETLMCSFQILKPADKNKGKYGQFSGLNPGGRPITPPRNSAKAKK
PAFAH1B2 FP inh: blocks human PAF acetylhydrolase 1b catalytic subunit 2; P68402; recombinant PAFAH1B2, FP-rhodamine activity probe, fluorescence polarization; inhibition, % at 3.39 µM; 340,000 compounds, 1.2% hits; AID 492953;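 active = inhibition above the mean of all tested compounds plus 3 SD, cut at about 24% in these data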
Target sequence (P68402 whole entry, looked up): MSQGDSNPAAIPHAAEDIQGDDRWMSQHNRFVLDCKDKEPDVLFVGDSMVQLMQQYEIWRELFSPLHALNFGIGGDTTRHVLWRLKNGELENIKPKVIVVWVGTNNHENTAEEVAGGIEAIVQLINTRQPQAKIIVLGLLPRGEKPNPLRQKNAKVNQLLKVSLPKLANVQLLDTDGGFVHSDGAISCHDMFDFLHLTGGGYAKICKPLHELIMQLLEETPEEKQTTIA
PAFAH2 inh: PAFAH2 (human) inhibition | inhibition, % at 3.39 µM | 340,000 compounds, 0.99% hits | recombinant PAFAH2, FP-rhodamine activity probe, fluorescence polarization | Q99487;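 active = inhibition above the mean over all tested compounds plus 3 SD, cut at about 30% in these data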;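 also: inhibitors block probe labeling of enzyme so polarization drops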
PAFAH1B3 FP inh: PAFAH1B3 (human) inhibition | recombinant PAFAH1B3, FP-rhodamine probe, fluorescence polarization | 340,000 compounds, 0.28% hits | AID 492972 | inhibition, % at 3.39 µM | Q15102;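 active = inhibition above the screen-wide average of all tested compounds plus 3 SD, cut at about 25% in these data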
pPAFAH FP inh: pPAFAH (human) enzyme inhibition; inhibition, % at 3.39 µM; AID 463082; Q13093; 330,000 compounds, 1.5% hits; recombinant pPAFAH, FP-rhodamine probe fluorescence polarization;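 active = inhibition above the mean inhibition across the screen plus 3 SD, cut at about 25% in these data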;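 also: inhibitors block binding of the rhodamine activity-based probe so polarization drops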
Hits are given with their value; – = inactive; · = no result shown.

SMILES	PP5 primary	PP1 inh	PAFAH1B2 FP inh	PAFAH2 inh	PAFAH1B3 FP inh	pPAFAH FP inh
CC(C)(C)c1ccc(C(=O)n2cnc3ccccc32)cc1	–	–	–	–	–	–
COc1ccc(C2C3C(=O)N(N(C)c4ncc(C(F)(F)F)cc4Cl)C(=O)C3ON2C)cc1 (stereo not drawn)	–	–	–	–	–	–
CC(C)(C)OC(=O)CNC(=O)c1[nH]cnc1C(=O)NC1CCN(C(=O)OC(C)(C)C)CC1	–	–	–	–	–	–
C/C(=C1/SC(N2CC(C)OC(C)C2)=NC1=O)c1ccccc1 (stereo not drawn)	–	–	–	–	–	28
Cc1ccc2nsnc2c1NC(=O)c1ccc(-c2cc(Cl)ccc2Cl)o1	–	25	–	–	–	–
CCCCc1c(O)c2cccc3c2n(c1=O)CCC3	–	–	·	·	·	–
COc1cccc(NC(=O)/C=C/c2ccco2)c1	–	–	–	–	–	–
CCOc1ccc2nc(SCC(=O)NC3CCCCC3)[nH]c2c1	–	–	–	–	–	–
Cc1nn(-c2ccccc2)c(Cl)c1CN(C(=O)CCl)c1ccc(Cl)cc1	–	–	41	–	–	–
Clc1ccc(N2CCN(/N=C/c3ccncc3)CC2)cc1	–	–	27	–	–	–
Oc1ccc(/C=N/NC(=S)Nc2cccnc2)cc1O	–	–	–	–	–	33
COc1cc(Cl)ccc1OCc1cc(C(=O)N2CCCCC2c2cccnc2)no1 (stereo not drawn)	–	–	–	–	–	–
COc1ccc(-n2c(SCC(=O)NCC3CCCO3)nc3ccccc32)cc1 (stereo not drawn)	–	–	–	–	–	25.9
COC(=O)c1cc(=O)c2cccc(OC)c2[nH]1	–	–	–	–	–	–
O=S(=O)(c1ccc(Br)cc1)N1CCn2c(nc3ccccc32)C1	–	–	29	–	–	–
CCOC(=O)CSc1n[nH]c(NS(=O)(=O)c2ccccc2C(F)(F)F)n1	–	–	–	–	–	–
COc1ccc2c(c1)C(=NNc1ccc(C(=O)O)cc1)c1cc(OC)ccc1-2	–	16	–	–	27	31
O=C(Oc1cccc(Oc2ccccc2)c1)N1CCOCC1	–	–	–	–	–	25
CC(C)(C)c1ccc(C(=O)NCCC(=O)N2CCN(c3ncccn3)CC2)cc1	–	–	30	–	–	–
CCc1cccc2c(C(=O)CSc3nnc(-c4ccncc4)n3C)c[nH]c12	–	–	–	–	–	–
Cn1c(=O)c(C(=O)COC(=O)c2cc(-c3ccco3)nc3ccccc23)c(N)n(CC2CC2)c1=O	–	21	·	·	·	–
Cc1c(Cl)cnc(NC(=O)COC(=O)c2ccc([N+](=O)[O-])s2)c1Cl	–	–	–	47.0	33.2	–
COc1ccc(C(=O)OCC(=O)Nc2ccc(OC(F)F)cc2)c(OC)c1	–	–	–	68	–	33
O=C(Nc1ccc(OC(F)(F)F)cc1)c1[nH]ncc1[N+](=O)[O-]	–	–	–	37	–	–
CCCCOC(=O)C(NC(=O)c1ccccc1)=C(C)C	–	–	–	–	–	–
SMILES	PP5 primary	PP1 inh	PAFAH1B2 FP inh	PAFAH2 inh	PAFAH1B3 FP inh	pPAFAH FP inh
COc1ccc(C(=O)NCCCSc2ccccc2)cc1F	–	–	–	–	–	–
C=C[C@]1(C)C=C2CC[C@H]3[C@@](C)(CCC[C@@]3(C)C(=O)O)[C@@H]2CC1	·	·	48	–	–	–
O=C(/C=C/c1ccco1)NC(=S)Nc1cc(-c2nc3ccccc3s2)ccc1Cl	–	–	–	–	–	–
O=C(NN1C(=O)/C(=C/c2cccnc2)SC1=S)C(c1ccccc1)c1ccccc1	–	–	26.6	–	–	–
COc1ccccc1OCCC(=O)OCC(=O)Nc1ncc(Cl)cc1Cl	–	–	–	–	–	26
Cc1ccc(C)c(NC(=S)NC(C)C(c2cccs2)N2CCOCC2)c1 (stereo not drawn)	–	–	–	–	–	–
CCCC(=O)N(c1ccc2oc(=O)sc2c1)S(=O)(=O)c1cccs1	–	–	–	34.6	–	–
O=C(N1CCOCC1)N1CCN(S(=O)(=O)c2ccc(Cl)cc2)C1	–	–	26	–	–	–
Cc1ccc(N(O)C(C)(C)C)cc1	·	·	–	–	–	·
C/C=C/C=C/[C@H]1Cc2cc(O)cc(O)c2O1	–	–	·	·	·	36
COc1cc(C(=O)O[C@H]2CC(C)=CC[C@@]3(C)CC[C@@](O)(C(C)C)[C@H]23)ccc1O	–	–	34.1	–	–	–
CC(=O)Nc1ccc(S(=O)(=O)N(C)CC(=O)OCC(=O)NC(C)C23CC4CC(CC(C4)C2)C3)cc1 (stereo not drawn)	–	–	25	–	–	–
Cc1ccc(C(=O)NCc2ccc(Cl)c(Cl)c2)o1	–	–	–	–	–	–
COc1ccc(Nc2nc(N)nc(CSC(=S)N3CCOCC3)n2)cc1	–	–	–	–	–	–
CNC(=O)CSc1nc2cc(S(=O)(=O)Nc3ccc(OC)cc3)ccc2o1	–	–	–	–	–	27
Cc1csc(SCC(=O)NCc2ccccc2)n1	–	–	–	–	–	–
CCOC(=O)c1cnc(-n2nc(C)cc2C)nc1Nc1ccc(OC)cc1	–	–	–	–	–	–
O=C1c2ccccc2C(=O)c2c1cccc2-n1nnc2ccccc21	–	–	–	–	–	–
O=C(COC(=O)c1ccc([N+](=O)[O-])cc1)NCCC1=CCCCC1	·	·	–	–	–	–
O=C(CN1CCc2ccccc21)NC(=O)NCc1ccccc1	–	–	–	–	–	–
O=C(O)CCCCN1C(=O)/C(=C\c2ccc(OCc3ccccc3)c(OCc3ccccc3)c2)SC1=S	–	–	–	–	–	–
CCOC(=O)N1CCC(N2CCN(S(=O)(=O)c3ccc(Cl)cc3)CC2)CC1	–	–	29.3	–	–	–
COc1ccc(C2CC(c3ccccc3C(F)(F)F)=NN2c2ccc(S(N)(=O)=O)cc2)cc1 (stereo not drawn)	·	·	–	–	–	26
O=C(N1CCN(c2ccccc2)CC1)C1(S(=O)(=O)c2ccc(Cl)cc2)CC1	–	–	–	–	–	–
CCOc1cc(/C=N/N=C2/NC(=O)C(CC(=O)O)S2)ccc1OCc1ccc(Cl)cc1 (stereo not drawn)	–	–	–	–	–	25
O=S(=O)(NCCSc1ccccn1)c1ccc(Br)cc1	–	–	24.8	–	–	–
CC(C)(C)OC(=O)N1CCC[C@H]1C(=O)O	–	–	–	–	–	–
